Where “and” joins values, the source holds several entries; their conditions need not be identical. Equal entries are not always repeated. Inconclusive results are not listed. Entries that show only a call come without a potency. Calls of active or inactive are those of the source. Unless noted, calls come from the whole dose curve.
Key:
[1] = qHTS assay to identify small molecule agonists of the sonic hedgehog signaling (Shh) pathway (AID 1259368); note: series mostly up to about 92 µM; nearly all actives have a fitted effect of over 15% in size
Method in brief: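 NIH/3T3-derived 3T3Gli1-Luc cells carrying a stably integrated Gli1 response element–firefly luciferase reporter were plated, left 4 hr at 37 C, then given compounds in DMSO for 24 hr. Luminescence was read 30 min after adding luciferase reagent.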

[2] = qHTS assay to identify small molecule antagonists of the sonic hedgehog signaling (Shh) pathway (AID 1259369); note: nearly all actives have a fitted effect of over 45% in size; note: potency is the fitted concentration of half-maximal effect
Method in brief: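 NIH/3T3-derived 3T3Gli1-Luc cells with stably integrated Gli1-Luc reporter were preincubated 4hr at 37 C, then given compounds in DMSO plus Shh conditioned medium and incubated 24hr. Firefly luciferase luminescence read after 30min reagent at room temperature.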

[3] = biological target: Estrogen receptor beta (Homo sapiens) (UniProt Q92731); assay: qHTS assay to identify small molecule antagonists of the estrogen receptor beta (ER-beta) signaling pathway (AID 1259378; active = well fitted inhibition curve with a large enough effect in the signal ratio in the repeat runs, not every such curve was filed as active; the % refers to the signal ratio; note: potency is the fitted concentration of half-maximal effect)
Chain of Estrogen receptor beta (Homo sapiens) (Q92731 whole entry, looked up): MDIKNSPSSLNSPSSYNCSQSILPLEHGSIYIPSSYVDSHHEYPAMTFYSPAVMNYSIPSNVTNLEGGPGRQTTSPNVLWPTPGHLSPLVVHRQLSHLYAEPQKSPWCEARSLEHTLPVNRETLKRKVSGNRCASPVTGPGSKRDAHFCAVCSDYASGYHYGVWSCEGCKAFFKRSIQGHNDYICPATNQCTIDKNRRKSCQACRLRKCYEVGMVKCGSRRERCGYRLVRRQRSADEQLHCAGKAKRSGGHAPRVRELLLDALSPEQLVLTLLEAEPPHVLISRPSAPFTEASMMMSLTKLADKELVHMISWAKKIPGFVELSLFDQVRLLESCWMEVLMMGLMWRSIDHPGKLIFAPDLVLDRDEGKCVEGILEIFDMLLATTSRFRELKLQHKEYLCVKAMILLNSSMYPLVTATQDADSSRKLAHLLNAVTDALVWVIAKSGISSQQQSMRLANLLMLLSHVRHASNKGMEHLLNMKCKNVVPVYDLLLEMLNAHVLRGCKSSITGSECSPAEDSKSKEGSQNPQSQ
Method in brief: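 Antagonist mode: compounds added to beta-lactamase reporter HEK293T ER-beta-UAS cells stimulated with E2 (1nM final), 16 hr at 37C. LiveBLAzer B/G FRET substrate, 2 hours room temperature, fluorescence read-out.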

[4] = qHTS assay to identify small molecule agonists of the estrogen receptor beta (ER-beta) signaling pathway - cell viability counter screen (AID 1259380; active = well fitted curve in the direction sought with a large enough effect in the repeat runs; an effect the other way counts as inactive or inconclusive; note: nearly all actives have a fitted effect of over 30% in size; note: potency is the fitted concentration of half-maximal effect)
Method in brief: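 ER-beta-UAS-bla HEK293T cells in medium with 2% charcoal-stripped FBS were preincubated 6 hr at 37C, dosed with compound in DMSO for 16 hr, then after the bla read, CellTiter-Glo was added for 30 min at room temperature; luminescence recorded.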

[5] = qHTS assay to identify small molecule antagonists of the estrogen receptor beta (ER-beta) signaling pathway - cell viability counter screen (AID 1259382; active = well fitted curve in the direction sought with a large enough effect in the repeat runs; an effect the other way counts as inactive or inconclusive; note: nearly all actives have a fitted effect of over 55% in size; note: potency is the fitted concentration of half-maximal effect)
Method in brief: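 ER-beta-UAS-bla HEK293T cells (2,000/well, 2% charcoal-stripped FBS) were pre-incubated 6 hr at 37C, then given compound plus 1nM final 17-beta-estradiol for 16 hr. Viability was read in the same wells by CellTiter-Glo luminescence after 30 min at room temperature.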

[6] = biological target: Estrogen receptor (Homo sapiens) (UniProt P03372); assay: qHTS assay to identify small molecule agonists of the estrogen receptor alpha (ER-alpha) signaling pathway in the presence of an antagonist (AID 1259383); note: top concentration of the series differs between compounds; nearly all actives have a fitted effect of over 15% in size
Chain of Estrogen receptor (Homo sapiens) (P03372 whole entry, looked up): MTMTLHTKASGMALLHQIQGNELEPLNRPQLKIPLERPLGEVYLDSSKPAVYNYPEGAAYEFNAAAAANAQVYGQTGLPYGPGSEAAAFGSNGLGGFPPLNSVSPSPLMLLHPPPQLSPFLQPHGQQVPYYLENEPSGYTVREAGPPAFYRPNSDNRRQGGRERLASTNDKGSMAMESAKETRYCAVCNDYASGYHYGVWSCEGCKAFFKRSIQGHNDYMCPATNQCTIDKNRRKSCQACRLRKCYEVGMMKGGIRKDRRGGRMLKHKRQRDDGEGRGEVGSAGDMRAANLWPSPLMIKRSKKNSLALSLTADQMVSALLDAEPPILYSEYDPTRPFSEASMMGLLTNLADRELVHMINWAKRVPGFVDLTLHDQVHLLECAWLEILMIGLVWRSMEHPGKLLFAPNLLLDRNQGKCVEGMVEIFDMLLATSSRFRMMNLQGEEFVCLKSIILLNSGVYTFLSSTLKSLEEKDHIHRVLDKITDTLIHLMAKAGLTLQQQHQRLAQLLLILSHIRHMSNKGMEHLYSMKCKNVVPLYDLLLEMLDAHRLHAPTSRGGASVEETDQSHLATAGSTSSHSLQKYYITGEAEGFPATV
Method in brief: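 VM7Luc4E2 cells (endogenous full-length ER-alpha, 4×ERE-luciferase) were precultured 5 days in phenol red-free medium with 10% charcoal-stripped FBS, given 10.0nM ICI-182,780 (final), then treated with compounds at 15 concentrations for 22hr at 37C; luminescence read with ONE-Glo.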

[7] = qHTS assay to identify small molecule agonists or antagonists of the thyroid stimulating hormone receptor (TSHR) signaling pathway - wild type cell line counter screen (AID 1259384)
Method in brief: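 Counter screen in untransfected Hek293: compounds (15-point titration, triplicate) plus phosphodiesterase inhibitor Ro20-1724 added after 18 h plating; 30 min RT. Intracellular cAMP via competitive d2/cryptate immunoassay, 1 h incubation.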

[8] = biological target: Thyrotropin receptor (Homo sapiens) (UniProt P16473); assay: qHTS assay to identify small molecule antagonists of the thyroid stimulating hormone receptor (TSHR) signaling pathway (AID 1259385); note: nearly all actives have a fitted effect of over 20% in size; note: potency is the fitted concentration of half-maximal effect
Chain of Thyrotropin receptor (Homo sapiens) (P16473 whole entry, looked up): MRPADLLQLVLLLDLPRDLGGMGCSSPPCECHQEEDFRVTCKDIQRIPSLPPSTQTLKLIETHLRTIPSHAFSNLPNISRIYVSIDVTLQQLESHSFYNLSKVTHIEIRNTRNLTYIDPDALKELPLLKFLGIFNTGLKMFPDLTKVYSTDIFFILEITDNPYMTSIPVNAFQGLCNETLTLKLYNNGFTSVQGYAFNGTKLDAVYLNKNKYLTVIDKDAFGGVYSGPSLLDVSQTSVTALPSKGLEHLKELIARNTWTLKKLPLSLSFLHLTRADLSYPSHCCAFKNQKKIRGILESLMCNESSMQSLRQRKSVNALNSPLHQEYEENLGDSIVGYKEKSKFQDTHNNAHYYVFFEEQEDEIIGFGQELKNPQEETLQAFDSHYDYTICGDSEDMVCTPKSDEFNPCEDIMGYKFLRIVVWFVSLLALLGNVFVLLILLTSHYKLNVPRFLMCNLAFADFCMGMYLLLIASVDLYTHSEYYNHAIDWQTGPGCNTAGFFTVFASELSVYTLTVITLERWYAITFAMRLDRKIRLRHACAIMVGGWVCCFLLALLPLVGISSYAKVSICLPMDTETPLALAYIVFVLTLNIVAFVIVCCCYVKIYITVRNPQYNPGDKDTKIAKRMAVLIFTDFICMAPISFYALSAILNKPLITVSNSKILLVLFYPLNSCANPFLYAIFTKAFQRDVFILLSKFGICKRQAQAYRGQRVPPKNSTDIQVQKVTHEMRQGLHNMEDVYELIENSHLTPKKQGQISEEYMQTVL
Method in brief: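 Antagonist mode: compound-treated TSHR-expressing HEK293 cells were stimulated with 1.5 ng/mL TSH (final) in presence of Ro20-1724 for 30 min at RT. HTRF cAMP detection after 1 h; each compound tested at 15 concentrations, triplicate.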

[9] = qHTS assay to identify small molecule agonists of the estrogen receptor alpha (ER-alpha) signaling pathway in the presence of an antagonist - cell viability counter screen (AID 1259386; active = well fitted curve in the direction sought with a large enough effect in the repeat runs; an effect the other way counts as inactive or inconclusive;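 note: series mostly up to about 92 µM; cells exposed to compounds for 22 h at 37 °C before the viability read; nearly all actives have a fitted effect of over 30% in size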)
Method in brief: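 VM7Luc4E2 cells (endogenous full-length ER-alpha, 4×ERE-luciferase) were held 5 days in phenol red-free medium with 10% charcoal-stripped FBS, plated, then given 10.0nM ICI-182,780 and compounds at 15 concentrations for 22hr at 37C; viability read by CellTiter-Fluor fluorescence.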

[10] = qHTS assay to identify small molecule antagonists of the progesterone receptor (PR) signaling pathway - cell viability counter screen (AID 1346798; active = well fitted curve in the direction sought with a large enough effect in the repeat runs; an effect the other way counts as inactive or inconclusive; note: nearly all actives have a fitted effect of over 50% in size; note: potency is the fitted concentration of half-maximal effect)
Method in brief: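 Counter screen for cytotoxicity: viability of PR-UAS-bla HEK293T cells was measured with CellTiter-Glo luminescence following 16 hr compound exposure in the presence of R5020.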

[11] = qHTS assay to identify small molecule agonists of the progesterone receptor (PR) signaling pathway - cell viability counter screen (AID 1346799); note: nearly all actives have a fitted effect of over 45% in size; note: potency is the fitted concentration of half-maximal effect
Method in brief: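 Cells (PR-UAS-bla HEK293T) are plated at 3,000/well in 2% charcoal-stripped FBS medium, rested 6 hr, dosed and incubated 16 hr at 37C. CellTiter-Glo is then added and luminescence measured after 30 min at room temperature.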

[12] = qHTS assay to identify small molecule antagonists of the TGF-beta/Smad signaling pathway - cell viability counter screen (AID 1346824; active = well fitted curve in the direction sought with a large enough effect in the repeat runs; an effect the other way counts as inactive or inconclusive; note: nearly all actives have a fitted effect of over 50% in size)
Method in brief: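 Cytotoxicity counter-screen run in the same wells as the beta-lactamase Smad reporter read: CellTiter-Glo luminescence after 30 min at room temperature. HEK 293T SBE-bla cells had 5 hr compound exposure at 37 C with TGF-beta1 (0.25 ng/mL stock).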

[13] = qHTS assay to identify small molecule agonists of the TGF-beta/Smad signaling pathway - cell viability counter screen (AID 1346829; active = well fitted curve in the direction sought with a large enough effect in the repeat runs; an effect the other way counts as inactive or inconclusive; note: top concentration of the series differs between compounds; nearly all actives have a fitted effect of over 45% in size)
Method in brief: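 Same-well cytotoxicity: CellTiter-Glo added after the 2 hr room-temperature beta-lactamase substrate step, luminescence measured 30 min later; cells had 5 hr of compound at 37 C.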

[14] = qHTS assay to identify small molecule agonists of the TGF-beta/Smad signaling pathway (AID 1346859; active = well fitted activation curve with a large enough effect in the signal ratio in the repeat runs, not every such curve was filed as active; the % refers to the signal ratio; note: series mostly up to about 77 µM)
Method in brief: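 Reporter line: HEK 293T with stably integrated SBE-controlled beta-lactamase. Compound exposure lasts 5 hr at 37 C and 5% CO2; substrate loading follows for 2 hr at room temperature, with emission read at 460 and 530 nm.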

[15] = biological target: Thyrotropin-releasing hormone receptor (Homo sapiens) (UniProt P34981); assay: qHTS assay to identify small molecule antagonists of the thyrotropin-releasing hormone receptor (TRHR) signaling pathway (AID 1346877; active = well fitted inhibition curve with a large enough effect in the repeat runs, not every such curve was filed as active; note: series mostly up to about 51 µM)
Chain of Thyrotropin-releasing hormone receptor (Homo sapiens) (P34981 whole entry, looked up): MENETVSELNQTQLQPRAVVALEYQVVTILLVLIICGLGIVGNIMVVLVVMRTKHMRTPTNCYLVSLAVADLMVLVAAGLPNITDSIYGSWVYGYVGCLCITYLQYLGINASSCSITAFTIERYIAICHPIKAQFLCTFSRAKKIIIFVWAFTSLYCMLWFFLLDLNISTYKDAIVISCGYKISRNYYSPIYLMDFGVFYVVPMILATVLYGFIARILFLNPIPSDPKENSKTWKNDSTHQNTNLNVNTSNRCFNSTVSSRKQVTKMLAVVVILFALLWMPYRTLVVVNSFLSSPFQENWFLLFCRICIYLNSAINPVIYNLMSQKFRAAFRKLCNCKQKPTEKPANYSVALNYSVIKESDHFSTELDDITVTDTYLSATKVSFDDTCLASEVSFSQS
Method in brief: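 TRHR-expressing HEK293 cells were seeded, cultured 18 h at 37 °C, then loaded with calcium dye for 2 h. Compounds were pre-incubated 5 min at room temperature before 1 nM TRH (final) was added, and kinetic fluorescence was recorded for 3 min.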

[16] = qHTS assay to identify small molecule agonists of the androgen receptor (AR) signaling pathway in the presence of an antagonist - cell viability counter screen (AID 1259379; active = well fitted curve in the direction sought with a large enough effect in the repeat runs; an effect the other way counts as inactive or inconclusive; note: nearly all actives have a fitted effect of over 25% in size; note: potency is the fitted concentration of half-maximal effect)
Method in brief: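 MDA-kb2 human breast carcinoma cells (stable MMTV-luciferase, AR/GR responsive) were seeded 3,000 cells/well, pre-incubated 5 hr at 37C without CO2, then given 3.0uM nilutamide and compounds at 15 concentrations for 16 hr. Viability was read by CellTiter-Fluor fluorescence.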

[17] = biological target: Androgen receptor (Homo sapiens) (UniProt P10275); assay: qHTS assay to identify small molecule agonists of the androgen receptor (AR) signaling pathway in the presence of an antagonist (AID 1259381); note: nearly all actives have a fitted effect of over 15% in size; note: potency is the fitted concentration of half-maximal effect
Chain of Androgen receptor (Homo sapiens) (P10275 whole entry, looked up): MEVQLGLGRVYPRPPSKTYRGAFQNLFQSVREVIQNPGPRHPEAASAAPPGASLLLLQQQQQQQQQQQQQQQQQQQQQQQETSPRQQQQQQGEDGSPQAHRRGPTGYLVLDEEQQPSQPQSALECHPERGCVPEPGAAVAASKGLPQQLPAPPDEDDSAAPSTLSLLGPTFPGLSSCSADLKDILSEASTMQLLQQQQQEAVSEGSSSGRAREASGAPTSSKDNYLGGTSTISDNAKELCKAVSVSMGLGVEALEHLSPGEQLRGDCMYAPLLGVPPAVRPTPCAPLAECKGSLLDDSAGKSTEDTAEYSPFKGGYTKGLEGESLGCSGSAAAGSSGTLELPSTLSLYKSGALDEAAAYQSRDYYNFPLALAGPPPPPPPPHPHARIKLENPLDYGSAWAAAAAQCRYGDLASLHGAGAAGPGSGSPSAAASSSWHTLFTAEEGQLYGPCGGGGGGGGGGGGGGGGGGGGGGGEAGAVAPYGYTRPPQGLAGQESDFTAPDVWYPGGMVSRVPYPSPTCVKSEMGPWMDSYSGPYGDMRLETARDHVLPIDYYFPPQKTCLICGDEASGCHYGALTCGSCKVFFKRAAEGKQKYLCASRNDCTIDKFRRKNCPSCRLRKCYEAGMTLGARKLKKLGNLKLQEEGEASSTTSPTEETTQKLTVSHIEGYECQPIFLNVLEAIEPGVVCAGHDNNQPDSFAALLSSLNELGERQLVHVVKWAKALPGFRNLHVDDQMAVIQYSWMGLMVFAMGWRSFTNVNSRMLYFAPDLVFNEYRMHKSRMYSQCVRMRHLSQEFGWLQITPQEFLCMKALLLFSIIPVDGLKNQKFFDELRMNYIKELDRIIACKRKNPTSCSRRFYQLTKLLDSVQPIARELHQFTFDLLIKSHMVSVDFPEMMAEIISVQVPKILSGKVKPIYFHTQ
Method in brief: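 MDA-kb2 human breast carcinoma cells carrying an MMTV-luciferase reporter (AR- and GR-responsive) were treated with compounds at 15 concentrations plus 3.0uM final nilutamide for 16hr at 37C without CO2; luminescence was read after ONE-Glo addition.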

[18] = biological target: Progesterone receptor (Homo sapiens) (UniProt P06401); assay: qHTS assay to identify small molecule agonists of the progesterone receptor (PR) signaling pathway (AID 1346784); note: nearly all actives have a fitted effect of over 30% in size
Chain of Progesterone receptor (Homo sapiens) (P06401 whole entry, looked up): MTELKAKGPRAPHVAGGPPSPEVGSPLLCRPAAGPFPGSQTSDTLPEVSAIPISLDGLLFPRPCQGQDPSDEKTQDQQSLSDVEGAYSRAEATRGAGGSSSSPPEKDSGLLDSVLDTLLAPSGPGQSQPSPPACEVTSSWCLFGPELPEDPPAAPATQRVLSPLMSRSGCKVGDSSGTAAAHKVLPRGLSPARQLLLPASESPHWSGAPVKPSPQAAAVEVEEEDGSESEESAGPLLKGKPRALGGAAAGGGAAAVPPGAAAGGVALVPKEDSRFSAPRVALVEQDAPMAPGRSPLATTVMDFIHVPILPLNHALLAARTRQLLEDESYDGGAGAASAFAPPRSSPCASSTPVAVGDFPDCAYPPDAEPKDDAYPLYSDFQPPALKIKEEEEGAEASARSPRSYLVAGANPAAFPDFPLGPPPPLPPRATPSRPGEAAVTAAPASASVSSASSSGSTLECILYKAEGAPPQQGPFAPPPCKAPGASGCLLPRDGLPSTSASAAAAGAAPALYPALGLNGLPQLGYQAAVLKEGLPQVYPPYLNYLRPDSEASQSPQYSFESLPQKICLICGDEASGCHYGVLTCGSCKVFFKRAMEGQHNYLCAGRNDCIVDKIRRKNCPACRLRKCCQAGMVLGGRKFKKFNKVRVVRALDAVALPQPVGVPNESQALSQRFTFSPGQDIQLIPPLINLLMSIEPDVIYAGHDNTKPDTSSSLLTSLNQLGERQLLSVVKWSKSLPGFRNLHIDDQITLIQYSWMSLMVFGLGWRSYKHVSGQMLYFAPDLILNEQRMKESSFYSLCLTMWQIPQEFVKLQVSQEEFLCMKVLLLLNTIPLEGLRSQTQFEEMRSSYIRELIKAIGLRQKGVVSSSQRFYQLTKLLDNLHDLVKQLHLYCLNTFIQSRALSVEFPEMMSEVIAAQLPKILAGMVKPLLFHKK
Method in brief: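 Cells (PR-UAS-bla HEK 293T, GripTite) were plated in assay medium containing 2% charcoal-stripped FBS and incubated 6 hr. Test compounds in DMSO were added for 16 hr at 37C. FRET substrate was then loaded for 2 hr at room temperature before fluorescence reading.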

[19] = biological target: Progesterone receptor (Homo sapiens) (UniProt P06401); assay: qHTS assay to identify small molecule antagonists of the progesterone receptor (PR) signaling pathway (AID 1346795; active = well fitted inhibition curve with a large enough effect in the signal ratio in the repeat runs, not every such curve was filed as active; the % refers to the signal ratio; note: potency is the fitted concentration of half-maximal effect)
Method in brief: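 Antagonist mode: compounds tested against 1 nM (final) promegestone stimulation in HEK293T cells expressing PR-UAS-bla reporter, 16 hr at 37C, 5% CO2; beta-lactamase activity detected via B/G FRET substrate after 2 hr at room temperature.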

CN1CCCC(CC2c3ccccc3Sc3ccccc32)C1 (configuration not stated)
Potency [1]: inactive
Potency [2]: 6.68 µM (active)
Potency [3]: 13.3 µM (active)
Potency [4]: 18.8 µM (active)
Potency [5]: 11.9 µM (active)
Potency [6]: inactive
outcome [7]: inactive
Potency [8]: 29.8 µM (active)
Potency [9]: inactive
Potency [10]: 18.8 µM (active)
Potency [11]: 18.8 µM (active)
Potency [12]: inactive
Potency [13]: inactive
Potency [14]: inactive
outcome [15]: inactive

CCCCOc1ccc(OCCCN2CCOCC2)cc1
Potency [1]: inactive
Potency [2]: 13.3 µM (active)
Potency [3]: inactive
Potency [16]: inactive
Potency [5]: inactive
Potency [6]: inactive
outcome [7]: inactive
Potency [8]: inactive
Potency [9]: inactive
Potency [10]: inactive
Potency [11]: inactive
Potency [12]: inactive
Potency [13]: inactive
Potency [14]: inactive

CC(C)=CCC/C(C)=C/CC/C(C)=C/C(=O)OCC(=O)[C@@]1(O)CC[C@H]2[C@@H]3CCC4=CC(=O)C=C[C@]4(C)[C@H]3[C@@H](O)C[C@@]21C
Potency [1]: inactive
Potency [2]: 8.41 µM (active)
Potency [3]: 13.3 µM (active)
Potency [16]: 26.6 µM (active)
Potency [17]: 0.335 µM (active)
Potency [6]: inactive
outcome [7]: inactive
Potency [14]: inactive
outcome [15]: inactive

CCCCN(CCN(CCCC)C(=O)N1CCOCC1)C(=O)N1CCOCC1
Potency [1]: inactive
Potency [2]: 13.3 µM (active)
Potency [16]: inactive
Potency [4]: inactive
Potency [17]: inactive
Potency [5]: inactive
Potency [6]: inactive
outcome [7]: inactive
Potency [9]: inactive
Potency [11]: 29.8 µM (active)
Potency [12]: inactive
Potency [13]: inactive
outcome [15]: inactive

CCCCCCCCCCCCCCN(CCO)CCO
Potency [1]: inactive
Potency [2]: 19.3 µM (active)
Potency [16]: 61.1 µM (active)
Potency [4]: 54.5 µM (active)
Potency [5]: 48.6 µM (active)
Potency [11]: 34.4 µM (active)
Potency [14]: inactive
outcome [15]: inactive

O=C(O)CCC(=O)C(=O)O
Potency [1]: inactive
Potency [2]: inactive
Potency [16]: inactive
Potency [4]: inactive
Potency [5]: inactive
Potency [6]: inactive
outcome [7]: inactive
Potency [8]: inactive
Potency [9]: inactive
Potency [18]: inactive
Potency [19]: inactive
Potency [10]: inactive
Potency [12]: inactive
Potency [13]: inactive
Potency [14]: inactive

Cc1c(C)c2c(c(C)c1OC(=O)CCC(=O)OCCO)CC[C@@](C)(CCC[C@H](C)CCC[C@H](C)CCCC(C)C)O2
Potency [1]: inactive
Potency [2]: inactive
Potency [3]: 13.3 µM (active)
Potency [16]: inactive
Potency [6]: inactive
outcome [7]: inactive
Potency [8]: inactive
Potency [9]: inactive
Potency [19]: 26.6 µM (active)
Potency [12]: inactive
Potency [13]: inactive
Potency [14]: inactive
outcome [15]: inactive

O=Cc1c2ccccc2c(Cl)c2ccccc12
Potency [1]: inactive
Potency [2]: inactive
Potency [3]: inactive
Potency [4]: inactive
Potency [5]: inactive
Potency [6]: inactive
Potency [9]: inactive
Potency [18]: inactive
Potency [10]: inactive
Potency [11]: inactive
Potency [12]: inactive
Potency [14]: inactive

CC(=O)c1ccc([N+](=O)[O-])cc1
Potency [1]: inactive
Potency [2]: inactive
Potency [3]: inactive
Potency [16]: inactive
Potency [4]: inactive
outcome [7]: inactive
Potency [8]: inactive
Potency [9]: inactive
Potency [10]: inactive
Potency [11]: inactive
Potency [12]: inactive
Potency [14]: inactive

CC(CO)CO
Potency [1]: inactive
Potency [2]: inactive
Potency [16]: inactive
Potency [4]: inactive
Potency [5]: inactive
Potency [6]: inactive
outcome [7]: inactive
Potency [8]: inactive
Potency [9]: inactive
Potency [18]: inactive
Potency [19]: inactive
Potency [10]: inactive
Potency [11]: inactive
Potency [12]: inactive
Potency [13]: inactive
Potency [14]: inactive
outcome [15]: inactive

C[C@@H]1CC(=O)NN=C1c1ccc(NN=C(C#N)C#N)cc1
Potency [1]: inactive
Potency [2]: 13.3 µM (active)
Potency [16]: 23.7 µM (active) and 13.3 µM (active)
Potency [4]: inactive
Potency [17]: inactive
Potency [5]: inactive
Potency [6]: inactive
outcome [7]: inactive
Potency [8]: inactive
Potency [18]: inactive
Potency [10]: inactive
Potency [11]: inactive
Potency [12]: inactive
Potency [13]: inactive
Potency [14]: inactive
outcome [15]: inactive

O=C=Nc1ccc(Cl)c(Cl)c1
Potency [1]: inactive
Potency [2]: inactive
Potency [16]: inactive
Potency [4]: 47.8 µM (active)
Potency [6]: inactive
outcome [7]: inactive
Potency [8]: inactive
Potency [9]: inactive
Potency [18]: inactive
Potency [11]: 23.9 µM (active)
Potency [12]: inactive
Potency [13]: inactive
Potency [14]: inactive

CCOc1cccc(-n2cc(C(=O)N3CCN(c4cc(C(=O)O)c5ccccc5c4)CC3)nc2-c2ccc(C)cc2)c1
Potency [1]: inactive
Potency [2]: inactive
Potency [16]: inactive
Potency [4]: 14.7 µM (active)
Potency [17]: inactive
Potency [18]: inactive

Cc1ccco1
Potency [1]: inactive
Potency [2]: inactive
Potency [16]: inactive
Potency [4]: inactive
Potency [5]: inactive
Potency [6]: inactive
outcome [7]: inactive
Potency [8]: inactive
Potency [9]: inactive
Potency [10]: inactive
Potency [11]: inactive
Potency [12]: inactive
Potency [14]: inactive
outcome [15]: inactive

Reference: PubChem BioAssay (Tox21)
